25 molecules from PubChem BioAssay AID492954 (National Center for Advancing Translational Sciences (NCATS), 2010) can be followed below.

The structures appear in SMILES notation. “And” between values parts separate entries of the source, which are not always exact repeats. Identical values can stand only once. Records with an inconclusive call do not appear. The source made the active and inactive calls. The call rests on the fitted dose curve.

The nature of this assay: Mouse Th17 T cell differentiation assay for inhibitors of ROR gamma transcriptional activity. The note with it: mouse naive CD4 T cells Th17, IL17a-GFP flow cytometry; series mostly up to 20 µM; IL17a-GFP activity, % of control: at the top concentration. An excerpt:
NIH Molecular Libraries Probe Production Network [MLPCN] NIH Chemical Genomics Center [NCGC] MLPCN Grant: R03 DA026211-01 Assay Provider: Dan Littman, New York University Keywords: NIH Roadmap, MLPCN, MLI, MLSMR, qHTS, NCGC, qHTS, nuclear hormone receptor, retinoic acid-related orphan receptor, ROR gamma Assay Overview: The retinoic acid-related orphan receptor (ROR) gamma is a transcription factor that has a central role in the differentiation of Th17 cells, a subset of T helper cells that secrete the inflammatory cytokines IL-17a, IL-17f, and IL-22. Th17 cells have been implicated in graft versus host disease, autoimmune disease and asthma. ROR gamma is induced in naive T helper cells in the presence of TGF-beta combined with IL-6, IL-21, or IL-23, and thereafter directs the expression of the Th17 lineage cytokines. To confirm inhibition of ROR gamma, compounds were tested in a mouse Th17 T cell differentiation assay. Th17 differentiation was tracked by expression of a GFP reporter under the control of the endogenous IL-17a promoter using flow cytometry. Compounds that block ROR gamma activity prevent expression of the IL17a-GFP reporter.
Assay Protocol Summary: Cells from lymph nodes and spleens derived from six to eight week old IL17a-GFP mice (Biocytogen LLC) were used for T cell purification. B220- cells were isolated on an autoMACS Pro with bead depletion of B220+ cells (Miltenyi). Naive CD4+ T cell were further purified as TCRb+CD8- DAPI- CD19- CD4+CD25- CD62L+CD44low/Int by cell sorting on a FACSAria (BD). Cells were cultivated in an incubator at 37 C and 5% CO2 in RPMI 1640 medium (Invitrogen) supplemented with 10% (vol/vol) heat-inactivated FBS (Hyclone), penicillin-streptomycin, 2 mM glutamine and 0.1 mM nonessential amino acids. Cells were seeded on day 0 at a density of 0.4x10^5 cells per ml in 96-well plates coated with anti-CD3e (5 ug/ml) and anti-CD28 (10 ug/ml). Cells were cultured for 4-5 days in Th17 (TGFb (0.3 ng/ml), IL6 (20 ng/ml), anti-IFN-g, and anti-IL-4) condition. At day 1, compounds dissolved in DMSO were added. GFP expression was assayed on day 4 or 5 with DAPI- and PECy7-conjugated CD4+ cells. An LSR II (BD Biosciences) and FlowJo software (Tree Star) were used for flow cytometry. Keywords: NIH Roadmap, MLPCN, MLI, MLSMR, qHTS, NCGC, qHTS, nuclear hormone receptor, retinoic acid-related orphan receptor, ROR gamma
A general note: In flow cytometry, cells or beads pass a laser one at a time.
For the molecule `COc1ccc(C(CC(=O)N2CCCC(C)C2)c2c(O)cc(OC)cc2OC)cc1` (stereo not given), the Potency is 5 µM (active).
As for `COc1ccc(C(CC(=O)N2CCCC(C)C2)c2c(O)cc(OC)cc2OC)c(OC)c1` (stereo not given), the “IL17a-GFP activity, % of control” value was 158% (inactive).
Same read-out and setting: the figure for `COc1cccc(O)c1C(CC(=O)N1CCCC(C)C1)c1ccc2c(c1)OCO2` (stereo not given) is 55.9% (inactive).
`COc1cc(O)c(C(CC(=O)N2CC(C)CC(C)C2)c2ccc(N(C)C)cc2)c(OC)c1` (stereo not given): the Potency was 0.4 µM (active).
For the molecule `COc1cc(O)c(C(CC(=O)N2CC(C)CC(C)C2)c2ccc(C)cc2)c(OC)c1` (stereo not given), the Potency is 0.5 µM (active).
`COc1ccc(C(CC(=O)N2CCCC(C)C2)c2ccc3c(c2)OCO3)c(O)c1` (stereo not given): the “IL17a-GFP activity, % of control” value was 102% (inactive).
On to `COc1cc(O)c(C(CC(=O)N2CCCC(C(F)(F)F)C2)c2ccc3c(c2)OCO3)c(OC)c1` (stereo not given), for which the Potency was 7 µM (active).
As for `COc1cc(O)c(C(CC(=O)N2CCCC(C)C2)c2ccc(C)cc2)c(OC)c1` (stereo not given), the Potency is 4 µM (active).
Still for that read-out and setting: the figure for `COc1cc(O)c(C(CC(=O)N2CC(C)CC(C)C2)c2ccc(O)cc2)c(OC)c1` (stereo not given) is 0.3 µM (active).
On to `COc1cc(OC)c(C(CC(=O)N2CC(C)CC(C)C2)c2ccc3c(c2)OCO3)c(OCC(N)=O)c1` (stereo not given), for which the “IL17a-GFP activity, % of control” value is 55.9% (inactive).
As for `COc1cc(O)c(C(CC(=O)N2CC(C)OC(C)C2)c2ccc3c(c2)OCO3)c(OC)c1` (stereo not given), the Potency is 0.8 µM (active).
Same read-out and setting: under `COc1cc(OC)c(C(CC(=O)N2CC(C)CC(C)C2)c2ccc3c(c2)OCO3)c(OC)c1` (stereo not given) stands 0.8 µM (active); under `COc1cc(O)c(C(CC(=O)N2CC(C)CC(C)C2)c2ccc3c(c2)OCO3)c(OC)c1` (stereo not given), 500 nM (active) and 700 nM (active).
Consider `COc1cc(O)c(C(CC(=O)N2CCCC(C)C2)c2ccccc2C)c(OC)c1` (stereo not given), for which the “IL17a-GFP activity, % of control” value was 105% (inactive).
In the case of `COCOc1cc(OC)cc(OC)c1C(CC(=O)N1CC(C)CC(C)C1)c1ccc2c(c1)OCO2` (stereo not given), the Potency was 1 µM (active).
For `COc1cc(OC)c(C(CC(=O)N2CC(C)CC(C)C2)c2ccc3c(c2)OCO3)c(OCC#N)c1` (stereo not given), the Potency is 3 µM (active).
Turning to `COc1cc(O)c(C(CC(=O)N2CCCC(C)C2)c2ccccc2)c(OC)c1` (stereo not given), the “IL17a-GFP activity, % of control” value is 103% (inactive).
With `COc1cc(O)c(C(CC(=O)N2CC(C)CC(C)C2)c2ccc3c(c2)OCCO3)c(OC)c1` (stereo not given), the Potency is 0.3 µM (active).
For the molecule `COc1cc(O)c(C(CC(=O)N2CC(C)NC(C)C2)c2ccc3c(c2)OCO3)c(OC)c1` (stereo not given), the “IL17a-GFP activity, % of control” value is 87.7% (inactive).
Consider `COc1cc(O)c(C(CC(=O)N2C[C@H](C)C[C@H](C)C2)c2ccc3c(c2)OCO3)c(OC)c1` (stereo not given in full), for which the Potency was 0.4 µM (active).
On the same count and under the same terms, the figure for `COc1ccc(C(CC(=O)N2CC(C)CC(C)C2)c2c(O)cc(OC)cc2OC)cc1` (stereo not given) is 0.4 µM (active).
With `COc1cc(O)c(C(CC(=O)N2CCC(C)CC2)c2ccc3c(c2)OCO3)c(OC)c1` (stereo not given), the “IL17a-GFP activity, % of control” value was 78.2% (inactive).
Take `COc1cc(OC)c(C(CC(=O)N2CCCC(C)C2)c2ccc3c(c2)OCO3)c(OC)c1` (stereo not given): the Potency is 2 µM (active).
On the same count and under the same terms, the figure for `COc1cc(O)c(C(CC(=O)N2CCCC(C)C2)c2cccs2)c(OC)c1` (stereo not given) is 6 µM (active); for `COc1cc(O)c(C(CC(=O)N2CCCC(C)(C)C2)c2ccc3c(c2)OCO3)c(OC)c1` (stereo not given) it is 6 µM (active).
